D1 potentiator: Potentiators of Human D1 Dopamine Receptor: qHTS | potentiation, % at 10 µM | actives 0.036% (n = 360,000) | HEK293 TREx D1 cells, calcium flux, dopamine EC20 potentiation | D(1A) dopamine receptor (Homo sapiens), P21728; in the data active = potentiation above about 30%
Target sequence (P21728 whole entry, looked up): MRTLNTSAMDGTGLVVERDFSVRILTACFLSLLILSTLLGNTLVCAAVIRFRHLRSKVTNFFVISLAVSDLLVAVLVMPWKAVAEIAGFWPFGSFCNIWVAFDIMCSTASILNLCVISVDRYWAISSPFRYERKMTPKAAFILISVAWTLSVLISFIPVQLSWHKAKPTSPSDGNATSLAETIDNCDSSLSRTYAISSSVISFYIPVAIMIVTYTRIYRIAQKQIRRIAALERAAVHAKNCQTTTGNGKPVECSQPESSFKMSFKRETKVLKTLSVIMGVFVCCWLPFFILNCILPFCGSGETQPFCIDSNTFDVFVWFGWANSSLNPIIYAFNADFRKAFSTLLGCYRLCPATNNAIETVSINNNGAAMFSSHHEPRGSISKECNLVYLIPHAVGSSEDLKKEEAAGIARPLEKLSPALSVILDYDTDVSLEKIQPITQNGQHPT
D1 ag: Allosteric Agonists of the Human D1 Dopamine Receptor: qHTS; D(1A) dopamine receptor (Homo sapiens), P21728; HEK293 T-REx D1 cells, calcium flux, agonist mode; activation, % at 2 µM; actives 1% (n = 360,000); AID 504660, 2011
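Tetracycline-induced HEK293 TREx D1 cells, force-coupled to calcium signalling, were dye-loaded with a no-wash calcium kit. Compound was pin-added after a 10 s baseline. Fluorescence was read kinetically at 1 cycle/s for 180 s, with calcium rises flagged as agonism.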
TRHR PAM: qHTS for Small Molecule Agonists and Allosteric Enhancers of Human TRH Receptor: Primary Screen for Enhancers; Thyrotropin-releasing hormone receptor (Homo sapiens), P34981; TRHR cells, fluo-8 calcium fluorescence, EC20 TRH enhancement; enhancement, % at 2 µM; actives 0.66% (n = 360,000); AID 493056, 2011; in the data active = enhancement above about 30%
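Enhancer read-out: after compound pinning and an initial kinetic agonist-mode read, an EC20 of TRH (10 nM final) was injected and fluo-8 calcium signal (Ex 480/Em 530) followed at 1 s/cycle for 100 cycles in TRHR-expressing cells.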
TRHR ag: qHTS for Small Molecule Agonists and Allosteric Enhancers of Human TRH Receptor: Primary Screen for Agonists | AID 493084, 2011 | activation, % at 2 µM | Thyrotropin-releasing hormone receptor (Homo sapiens), P34981 | actives 0.18% (n = 360,000) | TRHR cells, calcium flux fluo-8, FDSS agonist mode
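TRHR-expressing cells, plated overnight in medium with 10% serum, were loaded with fluo-8 calcium dye at room temperature. After a 10 s baseline, library compound was pin-added and calcium release was recorded kinetically (ex 480/em 530) as agonist response.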
D1 antag: Antagonist of Human D 1 Dopamine Receptor: qHTS; actives 3.2% (n = 360,000); activity change, negative = inhibition, % at 10 µM; HEK293 TREx D1 cells, calcium flux, dopamine EC80; hits give low values; D(1A) dopamine receptor (Homo sapiens), P21728; in the data active = activity change below about -30%
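Using tetracycline-induced force-coupled D1 Hek293 cells and a calcium dye, signals were followed for 180 s after compound, then for 180 s after EC80 dopamine, to detect inhibitors.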
A number is an active result; 0 = inactive; - = no result given; ! = a repeat was not active. Sampled rows, rich in hits. Any-hit rate of the full collection: about 4.7%. Cut-off read from the data, not from the text of the source, unless noted: active = activation above about 30%; inactive = the rest.

SMILES	D1 potentiator	D1 ag	TRHR PAM	TRHR ag	D1 antag
N#Cc1ccccc1Sc1ccccc1C(=O)OCC(N)=O	0	0	0	0	0
Cc1ccc(C(=O)NCc2ccc3c(c2)CCO3)cc1C	0	0	0	0	-48
CCOC(=O)c1ccc(N2C(=O)c3n[nH]c(-c4ccco4)c3C2c2ccc(F)cc2)cc1 (configuration not stated)	0	0	0	0	0
O=C(COc1ccc(Br)cc1)NCCN1CCCC1	0	0	30.5	0	0
O=C(NCC1CCCCC1)c1cc(Br)ccc1Cl	0	0	0	0	-32
Cc1ccc(NC(=O)Cn2ncn3c(cc4ccccc43)c2=O)cc1C	0	0	0	0	0
CCC(C)NC(=O)c1cc(-c2cccc(OC)c2)on1 (configuration not stated)	0	0	0	0	0
COc1ccc(C2C=C(c3ccc(Cl)cc3)Nc3nc(NC(C)=O)nn32)cc1 (configuration not stated)	0	40	0	0	0
CCOC(=O)c1c(S(=O)(=O)N2CCC(C(=O)N3CCN(c4cc(C)ccc4C)CC3)CC2)c(C)n(C)c1C	0	0	0	0	-92.3
Cc1c(C(=O)N/N=C/c2ccc(-c3ccccc3[N+](=O)[O-])o2)sc(N)c1C#N	0	0	0	0	-62
COCCNc1c(-c2ccc(OC)c(OC)c2)nc2ccc(Cl)cn12	0	0	0	0	0
CN(C)C(=O)c1ccc(NC(=O)c2cccc(S(=O)(=O)N3CCCCCC3)c2)cc1	0	0	0	0	0
CCN(c1ccccc1)c1nnc(NC(=O)Nc2ccc(C)cc2)s1	0	0	0	0	-34.5
Cc1cc(C)nc(NC(=O)/C=C/c2ccccc2Cl)c1	0	0	0	0	-70
COc1ccc(-c2cn3nc(N4CCC(C(=O)Nc5cc(Cl)ccc5C)CC4)sc3n2)cc1	0	0	0	0	0
CCN(c1cc(C)cc(C)c1)S(=O)(=O)c1nnc(NC(=O)C2CCCCC2)s1	0	0	0	0	0
COc1cccc(CNC(=O)C(=O)Nc2ccc3nc4n(c(=O)c3c2)CCCCC4)c1	0	0	0	0	-40
O=C(COC(=O)c1ccc([N+](=O)[O-])cc1)NC1CCCC1	0	0	0	0	-45.2
O=C(CSc1nc2ccccc2c(=O)n1CC1CCCO1)NCC1CCCO1 (configuration not stated)	0	0	0	0	0
CCOc1ccc(S(=O)(=O)N2CCC(C(=O)N3CCCCCC3)CC2)cc1Cl	0	0	0	0	-40
CC(=O)NC12CC3CC(C1)CC(C(=O)N1CCN(S(=O)(=O)c4cccc(C(F)(F)F)c4)CC1)(C3)C2	0	38	0	0	0
CCCC(=O)C1=C(c2cccc(OC)c2)N(C(=O)CCC)n2c(C)nnc2S1	0	0	0	0	-
COCCNC(=O)c1ccc2snnc2c1	0	0	0	0	0
CC(C)OC(=O)c1ccccc1C(=O)c1ccc(N)c([N+](=O)[O-])c1	0	0	0	0	-33.8
CC(C)c1cccc(C2=CC(=O)C[C@H](c3ccc(F)cc3)C2)c1	0	0	0	0	-39
SMILES	D1 potentiator	D1 ag	TRHR PAM	TRHR ag	D1 antag
O=C1/C(=C\c2ccco2)SC(=S)N1C1CCCCC1	34	0	0	0	0
O=C(CN1CCCN(S(=O)(=O)c2ccc(F)cc2)CC1)Nc1cccc(F)c1	0	0	0	0	0
CC1CC(=O)N(c2ccc(C(C)C)cc2)C(=O)C1	0	0	0	0	-32
CC1CCN(CCCCOc2ccc([N+](=O)[O-])cc2)CC1	0	0	0	0	-44
Cc1ccccc1CNC(=O)CN1C(=O)C2CCCCN2c2ccc(C(=O)N3CCCC3)cc21 (configuration not stated)	0	0	0	0	0
O=C(N1CCc2ccc(S(=O)(=O)N3CCN(S(=O)(=O)c4ccc5c(c4)OCCO5)CC3)cc2C1)C(F)(F)F	0	0	0	0	0
Cc1c(C2=CCN(S(=O)(=O)c3ccc(Cl)cc3)CC2)c2ccccc2n1CC(=O)N1CCCC1	0	0	0	0	0
CCc1ccccc1Nc1nc(N)nc(CSCC(=O)Nc2ccc(C)c(C)c2)n1	0	0	0	0	0
CCSc1nnc2c(n1)OC(c1cc(OC)c(OC)c(OC)c1)Nc1ccccc1-2 (configuration not stated)	0	0	0	0	0
CC(C)Oc1ccc(C(=O)Nc2ccc(S(=O)(=O)N3CCN(C)CC3)cc2)cc1	0	0	0	0	-53
Cc1ccnc(NC(c2cc(C)ccc2O)c2ccc3cccnc3c2O)c1 (configuration not stated)	0	0	0	0	-50
Cn1c(C(=O)Nc2ccc(Cl)cc2)cc2cc(Cl)ccc21	0	0	33	0	0
Cc1ccc(/C=C/c2nc3ccccc3[nH]2)cc1	0	0	0	0	0
COc1ccc(S(=O)(=O)N(CC(=O)NCCc2ccccc2)c2ccc(Cl)cc2)cc1	0	40.4	0	0	0
Cc1ccc(NC(=O)COC(=O)Cn2cnc3ccccc32)cc1S(=O)(=O)N(C)C	0	0	0	0	-85
O=C(C1CC1)N1CCc2cc(S(=O)(=O)N(CCO)Cc3ccccc3)ccc21	0	0	0	0	-39.5
Cc1ncsc1CCOC(=O)c1cccc([N+](=O)[O-])c1	0	0	0	0	-33!
COc1cccc(-c2ccc3c(N)c(C(=O)c4ccc(F)cc4)sc3n2)c1	0	150	0	0	0
Cc1nnc(NC(=O)C2CC(=O)N(c3ccc4c(c3)OCCO4)C2)s1 (configuration not stated)	0	0	35.2	0	0
Cc1nc2ccc(NC(=O)c3ccccc3)cc2s1	0	0	0	0	0
Cc1cc(C(=O)Nc2cnc3ccccc3c2)ccc1[N+](=O)[O-]	0	0	0	0	-60.1
CCOCCCn1c(SCC(=O)Nc2ccccc2CC)nc2ccccc2c1=O	0	0	0	0	0
COc1ccc(OCCSc2nnc(Cc3cccc4ccccc34)n2N)cc1	0	0	0	0	0
CC1C(=O)CCC1(C(=O)O)c1ccccc1 (configuration not stated)	0	0	33	0	0
Cc1ccc(-c2nc3nc(C)cc(N4CCN(c5cccc(C)c5C)CC4)n3n2)cc1	0	0	0	0	0
Cc1ccc(CN2C(=O)c3ccccc3Sc3ccc(C(=O)NCc4ccco4)cc32)cc1	0	0	0	0	0

Screens: PubChem, National Center for Advancing Translational Sciences (NCATS)
